Assay [1] can be described thus: qHTS assay to test for compound auto fluorescence at 535 nm (green) in HEK293 cells (AID 720680). On the technique in general: In qHTS, concentration-response curves come from the screen itself.
Assay [2] in a line: qHTS assay to test for compound auto fluorescence at 460 nm (blue) in HEK293 cell free culture (AID 720681). An outline of the steps:
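Compounds were added to cell-free DMEM with 10% FBS and fluorescence read directly. The blue channel used 405 nm excitation and 460 nm emission, with triamterene as the reference fluorophore.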

A short description of assay [3]: qHTS assay to test for compound auto fluorescence at 535 nm (green) in HEK293 cell free culture (AID 720682). An outline of the steps:
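Each library compound, or DMSO control, is added by pintool to medium alone, comprising DMEM and 10% FBS. Emission at 535 nm following 485 nm excitation is quantified against fluorescein.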

Assay [4] in a line: qHTS assay to test for compound auto fluorescence at 590 nm (red) in HEK293 cell free culture (AID 720683). An outline of the steps: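 Cell-free wells of DMEM with 10% FBS received compound, and intrinsic fluorescence was read at excitation/emission 540/590 nm. Values expressed as equivalence to Rose Bengal sodium.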
A short description of assay [5]: qHTS assay to test for compound auto fluorescence at 590 nm (red) in HepG2 cell free culture (AID 720684). The essentials: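 Compounds are added to culture medium (MEM, 10% FBS) lacking cells, then fluorescence is read at excitation 540 nm, emission 590 nm, with Rose Bengal sodium as the equivalency standard.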
Assay [6] can be described thus: qHTS assay to test for compound auto fluorescence at 460 nm (blue) in HepG2 cell free culture (AID 720685). An outline of the steps:
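Compound (23 nL) or DMSO pinned into cell-free MEM with 10% FBS; blue fluorescence read at 405/460 nm excitation/emission, expressed as auto-fluorescence equivalency to triamterene.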

A short description of assay [7]: qHTS assay to test for compound auto fluorescence at 535 nm (green) in HepG2 cell free culture (AID 720686).
Assay [8] is described as follows: qHTS assay to test for compound auto fluorescence at 460 nm (blue) in HepG2 cells (AID 720687). An outline of the steps:
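HepG2 cells in MEM with 10% FBS, attached overnight at 37 C, were exposed to compound or DMSO for 1 hr at 37 C, 5% CO2. Blue fluorescence was read at 405/460 nm, with triamterene as reference fluorophore.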

Assay [9] in a line: qHTS assay to identify small molecule antagonists of the glucocorticoid receptor (GR) signaling pathway - cell viability counter screen (AID 720693). Note: nearly all actives have a fitted effect of over 55% in size.
The nature of assay [10]: qHTS assay for identifying genotoxic compounds that show differential cytotoxicity against isogenic chicken DT40 cell lines with known DNA damage response pathways - wild type cell line (AID 743012). Note: nearly all actives have a fitted effect of over 60% in size. Note: potency is the fitted concentration of half-maximal effect. The essentials:
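Wild-type DT40 cells (300/well) exposed to compounds for 40 hours at 37 C/5% CO2. Viability read by CellTiter-Glo luminescence after 30 min at room temperature.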

Assay [11] can be described thus: qHTS assay for identifying genotoxic compounds that show differential cytotoxicity against isogenic chicken DT40 cell lines with known DNA damage response pathways - Rev3 mutant cell line (AID 743014). Note: nearly all actives have a fitted effect of over 55% in size. Note: potency is the fitted concentration of half-maximal effect.
A short description of assay [12]: qHTS assay for identifying genotoxic compounds that show differential cytotoxicity against isogenic chicken DT40 cell lines with known DNA damage response pathways - Rad54/Ku70 mutant cell line (AID 743015). Note: nearly all actives have a fitted effect of over 60% in size. Note: potency is the fitted concentration of half-maximal effect.
A short description of assay [13]: qHTS assay to identify small molecule antagonists of the androgen receptor (AR) signaling pathway - cell viability counter screen (AID 743033; note: nearly all actives have a fitted effect of over 45% in size).
The target in assay [14] is Androgen receptor (Homo sapiens) (UniProt P10275). As to the kind of experiment: qHTS assay to identify small molecule antagonists of the androgen receptor (AR) signaling pathway (AID 743035; active = well fitted inhibition curve with a large enough effect in the signal ratio in the repeat runs, not every such curve was filed as active; the % refers to the signal ratio; note: potency is the fitted concentration of half-maximal effect). The essentials: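 HEK293 cells stably carrying UAS-beta-lactamase reporter, 2,000/well, given compounds plus R1881 agonist and incubated 16 h at 37C. LiveBLAzer B/G FRET substrate then added for 2 h at room temperature before fluorescence reading.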

For assay [15] the target is unchanged. As to the kind of experiment: qHTS assay to identify small molecule agonists of the androgen receptor (AR) signaling pathway (AID 743036; active = well fitted activation curve with a large enough effect in the signal ratio in the repeat runs, with a control signal flat, not every such curve was filed as active; the % refers to the signal ratio; note: potency is the fitted concentration of half-maximal effect). The essentials:
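Following a 4 h settling period, AR-UAS-bla HEK293 cells were dosed with compounds for 16 h at 37C. A 2 h room-temperature incubation with LiveBLAzer B/G FRET substrate preceded the fluorescence measurement.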

Assay [16] has the same target. The assay can be described thus: qHTS assay to identify small molecule agonists of the androgen receptor (AR) signaling pathway using the MDA cell line (AID 743040; note: nearly all actives have a fitted effect of over 20% in size; note: potency is the fitted concentration of half-maximal effect). The essentials:
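Human breast carcinoma MDA-kb2 reporter cells (MMTV-luc, AR/GR elements) were treated for 16 h at 37C in 0% CO2 following a 5 h settling period. Signal was quantified by ONE-Glo luminescence.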

Assay [17] can be described thus: qHTS assay to identify small molecule antagonists of the androgen receptor (AR) signaling pathway using the MDA cell line - cell viability counter screen (AID 743041; note: nearly all actives have a fitted effect of over 45% in size; note: potency is the fitted concentration of half-maximal effect). The essentials: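 Same-well cytotoxicity was assessed by CellTiter-Fluor in MDA-kb2 AR-luc cells after 16 h of compound treatment under R1881 agonism.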
For assay [18], the target named is Androgen receptor (Homo sapiens) (UniProt P10275). The assay can be described thus: qHTS assay to identify small molecule antagonists of the androgen receptor (AR) signaling pathway using the MDA cell line (AID 743042; note: nearly all actives have a fitted effect of over 55% in size). An outline of the steps:
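MDA-kb2 breast carcinoma cells carrying MMTV-luciferase (AR/GR responsive) were co-treated with compounds and the agonist R1881 for 16 h at 37C. Inhibition read as ONE-Glo luminescence; CellTiter-Fluor fluorescence measured in parallel for cytotoxicity.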

The target in assay [19] is Glucocorticoid receptor (Homo sapiens) (UniProt P04150). As to the kind of experiment: qHTS assay to identify small molecule agonists of the glucocorticoid receptor (GR) signaling pathway (AID 720691; active = well fitted activation curve with a large enough effect in the signal ratio in the repeat runs, not every such curve was filed as active; the % refers to the signal ratio). Conditions: GR-bla HeLa, beta-lactamase reporter ratio, 18 h; activation: at 62.4 µM (top of the series). An outline of the steps:
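GR-bla HeLa cells carrying a GRE-driven beta-lactamase reporter, exposed to compounds for 18 h at 37 C. Reporter activation read as fluorescence after 2 h with LiveBLAzer B/G FRET substrate at room temperature.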

Assay [20] has the same target. The assay can be described thus: qHTS assay to identify small molecule antagonists of the glucocorticoid receptor (GR) signaling pathway (AID 720692; active = well fitted inhibition curve with a large enough effect in the signal ratio in the repeat runs, not every such curve was filed as active; the % refers to the signal ratio; note: potency is the fitted concentration of half-maximal effect). The essentials: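 GR-bla HeLa cells carrying a GRE-driven beta-lactamase reporter received compound after 4 h plating, then dexamethasone (5 nM final). After 18 h at 37C, the FRET substrate was loaded for 2 h at room temperature and fluorescence read.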

Results filed as inconclusive are left out. A structure can be active in one record and inactive in another. Active and inactive are the calls of the source. Unless noted, calls come from the whole dose curve; as a rule, active = well fitted curve in the direction sought with a large enough effect in the repeat runs; inconclusive = weak or mixed curves; inactive = no such curve, though single readings can be large; an effect the other way counts as inactive or inconclusive.

Glucocorticoid receptor (Homo sapiens), sequence (P04150 whole entry, looked up): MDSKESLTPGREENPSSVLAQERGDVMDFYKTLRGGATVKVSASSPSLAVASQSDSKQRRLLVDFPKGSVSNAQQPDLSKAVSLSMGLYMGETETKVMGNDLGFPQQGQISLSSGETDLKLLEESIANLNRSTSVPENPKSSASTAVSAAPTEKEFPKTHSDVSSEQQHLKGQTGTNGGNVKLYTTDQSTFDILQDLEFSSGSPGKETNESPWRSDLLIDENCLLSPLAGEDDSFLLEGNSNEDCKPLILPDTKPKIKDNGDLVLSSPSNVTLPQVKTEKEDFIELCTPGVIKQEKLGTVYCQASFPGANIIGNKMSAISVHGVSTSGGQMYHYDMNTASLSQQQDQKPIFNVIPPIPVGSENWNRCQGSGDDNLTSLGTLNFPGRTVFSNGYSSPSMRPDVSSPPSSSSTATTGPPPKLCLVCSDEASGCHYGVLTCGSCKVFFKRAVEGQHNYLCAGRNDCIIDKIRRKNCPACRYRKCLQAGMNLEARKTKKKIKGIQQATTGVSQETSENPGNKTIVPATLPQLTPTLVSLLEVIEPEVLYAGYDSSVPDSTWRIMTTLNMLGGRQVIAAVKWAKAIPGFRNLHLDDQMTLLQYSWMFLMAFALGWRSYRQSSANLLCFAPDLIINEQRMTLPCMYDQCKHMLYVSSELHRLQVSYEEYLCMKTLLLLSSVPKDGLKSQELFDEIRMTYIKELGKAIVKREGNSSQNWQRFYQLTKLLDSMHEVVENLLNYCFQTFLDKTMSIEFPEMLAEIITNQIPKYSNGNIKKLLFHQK
Androgen receptor (Homo sapiens), sequence (P10275 whole entry, looked up): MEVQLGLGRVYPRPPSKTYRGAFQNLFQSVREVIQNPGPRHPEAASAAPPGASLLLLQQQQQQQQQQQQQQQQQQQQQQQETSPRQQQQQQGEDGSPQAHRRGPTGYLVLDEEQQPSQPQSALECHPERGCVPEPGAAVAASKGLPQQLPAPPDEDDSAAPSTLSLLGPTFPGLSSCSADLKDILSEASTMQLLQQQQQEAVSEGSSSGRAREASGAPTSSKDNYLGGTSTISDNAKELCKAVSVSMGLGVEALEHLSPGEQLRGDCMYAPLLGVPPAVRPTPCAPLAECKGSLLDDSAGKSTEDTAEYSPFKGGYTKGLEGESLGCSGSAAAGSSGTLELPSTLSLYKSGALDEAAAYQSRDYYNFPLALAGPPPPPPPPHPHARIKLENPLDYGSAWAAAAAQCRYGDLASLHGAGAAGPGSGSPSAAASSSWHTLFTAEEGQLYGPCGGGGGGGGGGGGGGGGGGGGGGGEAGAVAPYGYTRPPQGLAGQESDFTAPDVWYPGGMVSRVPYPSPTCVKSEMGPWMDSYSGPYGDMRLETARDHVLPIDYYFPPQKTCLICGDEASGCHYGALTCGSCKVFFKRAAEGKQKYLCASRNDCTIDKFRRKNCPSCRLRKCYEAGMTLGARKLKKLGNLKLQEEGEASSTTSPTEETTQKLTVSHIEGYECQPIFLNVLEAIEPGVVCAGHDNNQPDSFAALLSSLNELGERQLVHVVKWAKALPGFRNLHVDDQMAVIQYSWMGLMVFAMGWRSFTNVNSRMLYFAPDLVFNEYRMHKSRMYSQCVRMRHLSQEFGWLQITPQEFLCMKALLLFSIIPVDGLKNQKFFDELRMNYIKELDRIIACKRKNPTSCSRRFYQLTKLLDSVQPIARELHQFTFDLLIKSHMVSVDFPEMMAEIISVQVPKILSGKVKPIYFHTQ

On to `C#C[C@]1(O)CC[C@H]2[C@@H]3CCC4=C/C(=N/O)CC[C@@H]4[C@H]3CC[C@@]21CC`, for which the Potency entry in assay [1], in assay [2], in assay [3], in [4], in assay [5] and in assay [7] was “inactive” throughout. The Potency result in [9] and in [13] was “inactive” each time. Further, the compound was classed as inactive in [6] and in [8]. The Potency is 16.8 µM (active) in [10]; 23.7 µM (active) in assay [11]; 21.1 µM (active) in assay [12]; 26.8 µM (active) in assay [14]; 4.25 µM (active) in assay [15]; 0.0335 µM (active) in assay [16].
Take `CC(=O)Nc1ccc(OC(=O)c2ccccc2O)cc1`: the Potency result in assay [1], in assay [2], in [3], in [4], in assay [5] and in [7] was “inactive” each time. The Potency entry in assay [9], in [10], in assay [11], in assay [12], in [13] and in [14] was “inactive” each time. In addition, the Potency result in [16], in [17] and in [18] was “inactive” throughout. Further, the result in [6] and in [8] was inactive.
Turning to `C[C@H](/C=C/[C@H](C)C(C)(C)O)[C@H]1CC[C@H]2/C(=C/C=C3C[C@@H](O)C[C@H](O)C3)CCC[C@]12C`, the Potency entry in [1], in assay [2], in assay [3], in assay [4], in assay [5] and in assay [7] was “inactive” each time. The Potency result in assay [19], in assay [10], in [11], in assay [12], in assay [13] and in [17] was “inactive” throughout. Moreover, the outcome in assay [6] and in [8] was inactive.
Consider `S=C=Nc1ccc(N=C=S)cc1`, for which the Potency entry in assay [1], in assay [2], in assay [3], in assay [4], in assay [5] and in assay [7] was “inactive” in each case. Further, the Potency entry in assay [9], in [10], in assay [11], in assay [12] and in assay [13] was “inactive” throughout. The outcome in assay [6] and in assay [8] was inactive.
`CCC(=O)OCC(=O)[C@@]1(OC(=O)CC)[C@@H](C)C[C@H]2[C@@H]3CCC4=CC(=O)C=C[C@]4(C)[C@@]3(Cl)[C@@H](O)C[C@@]21C`: the Potency entry in assay [1], in assay [2], in [3], in [4], in assay [5] and in assay [7] was “inactive” throughout. The Potency entry in assay [9], in assay [13], in assay [17] and in assay [18] was “inactive” in each case. Further, the result in assay [6] and in assay [8] was inactive. The Potency in assay [10] was 13.3 µM (active); in [11], 15 µM (active); in assay [12], 13.3 µM (active); in assay [16], 0.0094 µM (active).
Regarding `CCCCCCCCCCCCCCCCCC(=O)OCC(C)O` (centres undefined), the Potency entry in assay [1], in [2], in assay [3], in [4], in assay [5] and in assay [7] was “inactive” throughout. Besides, the Potency result in [9], in assay [10], in [11], in assay [12] and in assay [13] was “inactive” in each case. The outcome in assay [6] and in [8] was inactive. Besides, the Potency in assay [17] is 26.6 µM (active).
With `COCC1=C(C(=O)OC(C)OC(=O)OC(C)C)N2C(=O)[C@@H](NC(=O)/C(=N\OC)c3csc(N)n3)[C@H]2SC1` (some centres undefined), the Potency result in [1], in [2], in assay [3], in [4], in assay [5] and in [7] was “inactive” throughout. For the same compound, the Potency result in [9] and in assay [13] was “inactive” each time. Also, the call in assay [6] and in assay [8] was inactive. The Potency in assay [10] was 1.68 µM (active) and inactive; in [11], 2.37 µM (active) and inactive; in [12], 1.06 µM (active) and inactive.
As to `CC(C)N=c1cc2n(-c3ccc(Cl)cc3)c3ccccc3nc-2cc1Nc1ccc(Cl)cc1`, the Potency entry in assay [1], in assay [2], in assay [3], in [4], in assay [5] and in assay [7] was “inactive” in each case. Also, the Potency entry in assay [19] and in assay [13] was “inactive” throughout. Further, the compound was called inactive in [6] and in assay [8]. Besides, the Potency was 11.4 µM (active) in assay [11] and 12.7 µM (active) in assay [12].
For the compound `CC(CN(C)C)CN1c2ccccc2S(=O)(=O)c2ccccc21` (centres undefined), the Potency result in [1], in assay [2], in [3], in assay [4], in assay [5] and in assay [7] was “inactive” each time. Besides, the Potency result in assay [9], in [10], in assay [11], in assay [12], in assay [13] and in assay [14] was “inactive” throughout. The Potency result in assay [15], in assay [16], in assay [17] and in [18] was “inactive” throughout. Moreover, the outcome in assay [6] and in assay [8] was inactive.
With `Nc1ncnc2c1ncn2[C@@H]1O[C@H](COP(=O)(O)OP(=O)(O)OP(=O)(O)O)[C@@H](O)[C@H]1O`, the Potency result in assay [1], in assay [2], in [3], in [4], in assay [5] and in [7] was “inactive” throughout. Also, the Potency result in assay [19], in assay [10], in assay [11], in assay [12], in [13] and in assay [17] was “inactive” each time. Also, the compound was classed as inactive in assay [6] and in assay [8].
As for `NC(=O)c1ccc[n+]([C@@H]2O[C@H](COP(=O)([O-])OP(=O)(O)OC[C@H]3O[C@@H](n4cnc5c(N)ncnc54)[C@H](O)[C@@H]3O)[C@@H](O)[C@H]2O)c1`, the Potency result in assay [1], in assay [2], in assay [3], in [4], in assay [5] and in assay [7] was “inactive” each time. For the same compound, the Potency result in [9], in [10], in assay [11], in assay [12], in assay [13] and in assay [15] was “inactive” in each case. Further, the Potency result in assay [16], in [17] and in assay [18] was “inactive” throughout. Besides, the compound was called inactive in assay [6] and in assay [8].
As to `CCCOc1cc(N)ccc1C(=O)OCCN(CC)CC`, the Potency entry in assay [1], in assay [2], in assay [3], in assay [4], in [5] and in assay [7] was “inactive” in each case. Besides, the Potency entry in assay [20], in assay [9], in assay [10], in assay [11], in [12] and in assay [13] was “inactive” each time. The Potency entry in assay [14], in assay [15], in assay [16], in [17] and in [18] was “inactive” throughout. The outcome in [6] and in assay [8] was inactive.
Regarding `N#CC(c1ccc(Cl)cc1)c1c(Cl)cc(-n2ncc(=O)[nH]c2=O)cc1Cl` (centres undefined), the Potency entry in [1], in [2], in [3], in assay [4], in assay [5] and in assay [7] was “inactive” in each case. Further, the Potency result in assay [9], in [13], in assay [16], in assay [17] and in assay [18] was “inactive” in each case. Further, the compound was called inactive in assay [6] and in assay [8]. Further, the Potency in [20] is 23.9 µM (active); in assay [10], 29.8 µM (active); in assay [12] it was 29.8 µM (active).

The values are drawn from PubChem BioAssay (Tox21).
